Sampled rows, rich in hits. Any-hit rate of the full collection: about 21%.
Pf growth 96h – P. falciparum growth inhibition at 96 hour, primary screen for plastid delayed-death inhibitors; P. falciparum luciferase reporter growth, 96 h; Potency, µM (highest dose often 28.7 µM), for inactives: at the top dose activity change, negative = inhibition, usual class: inhibitors; 320,000 compounds, 6.9% hits; active means well fitted inhibition curve with a large enough effect; inconclusive means small, poorly fitted or top-dose-only effect, or another doubt; inactive means no such curve, though single readings can be large or run the other way; further: potency means the concentration at half of the fitted maximal effect; on the % scale 0 is the no-effect control and ±100 the full control effect
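Readout is luminescence from an integrated firefly luciferase in P. falciparum. Red cells, 2% hematocrit and 0.05% parasitemia final, were cultured with compound through two parasite generations (96 hours) at 37 C, 5% CO2.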
NS1 inh – blocks influenza NS1 protein function; Potency, µM (doses to about 46.1 µM), for the others: top-dose activity, positive = more growth; 270,000 compounds, 0.4% hits; AID 2326; further: potency means the concentration at half of the fitted maximal effect; actives are rising curves; nearly all actives have a fitted effect of over 50% in size
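Growth recovery, yeast-based: influenza A NS1 expressed in S. cerevisiae causes slow growth, and suppressors are detected by OD600. The parent strain without NS1 is used as positive control.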
Pf growth 48h – P. falciparum growth inhibition at 48 hours (one generation). P. falciparum luciferase growth in erythrocytes, 48 h. Potency, µM (doses to about 28.7 µM), for inactives: at the highest dose activity change, negative = inhibition, hits mostly inhibitors. 310,000 compounds, 5.9% hits; active means well fitted inhibition curve with a large enough effect; inconclusive means small, poorly fitted or top-dose-only effect, or another doubt; inactive means no such curve, though single readings can be large or run the other way; further: potency means the concentration at half of the fitted maximal effect; on the % scale 0 is the no-effect control and ±100 the full control effect
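Luciferase-expressing P. falciparum in infected erythrocytes (2% hematocrit, 0.1% parasitemia final) in RPMI 1640/0.5% Albumax were exposed to compound for 48 hours at 37 C, 5% CO2; growth read as luminescence.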
Shiga inhibitor – Shiga toxin inhibition | Vero cells, Shiga toxin protein synthesis inhibition reporter | inhibition, % at 38.7 µM | 290,000 compounds, 9.2% hits | AID 2315; in the data active means inhibition mostly above about 28%, no sharp cut-off; inactive means mostly below about 43%; further: 0% is about no effect
Cycloheximide cs – counter-screen for Shiga toxin inhibitors: cycloheximide protein synthesis inhibition. max response, %. cell reporter, cycloheximide protein synthesis inhibition counterscreen. 300,000 compounds, 12% hits; in the data active means max response mostly above about 13%, no sharp cut-off; inactive means mostly below about 14%; further: read at 38.3 µM for the half of the compounds with a filed dose; 0% is about no effect
SARS PLP yeast – inhibitors of SARS-CoV papain-like protease in yeast; AID 485353; Potency, µM (series often up to 32.9 µM), for the others: at the highest dose activity, positive = growth rescue, hits mostly activators; S. cerevisiae expressing SARS-CoV PLpro, growth rescue; 330,000 compounds, 0.19% hits; further: potency means the concentration at half of the fitted maximal effect; 0% is about no effect; nearly all actives have a fitted effect of over 55% in size
The depositor's hits bear a star; i = inactive; ? = inconclusive; . = not tested or not shown. Unless noted, the call rests on the fitted dose curve.

SMILES | Pf growth 96h | NS1 inh | Pf growth 48h | Shiga inhibitor | Cycloheximide cs | SARS PLP yeast
COc1cc(OC)cc(C(=O)Nc2ccc(NC(=O)c3ccco3)c(C)c2)c1 | 6% | 3% | 62% | 36 | 1 | -43%
Cc1[nH]c2ccccc2c1C(=O)C(=O)NCCOc1ccccc1 | 52% | . | ? | 17 | 25 | 2%
Cc1nc2ccc(NC(=O)c3ccc(Cl)c(NC(=O)c4cccs4)c3)cc2s1 | 0% | 11% | -3% | 51 | 20* | -4%
O=[N+]([O-])c1ccc2c(c1)nc1n2CCCCC1 | 14% | -4% | 30% | 22 | 15 | 2%
O=C(Nc1ccccc1)C1=C[C@@H](C2CC2)C[C@@H](OCCCCO)O1 | 82% | -4% | 61% | 58* | 55* | -2%
CCCC(NC(=O)C(C)N1CCN(S(=O)(=O)c2ccccc2)CC1)c1ccccc1 (stereo not drawn) | 10µM* | . | -23% | . | . | -3%
CCOC(=O)c1cc2occc2n1CCCN1C(=O)c2ccccc2C1=O | ? | -13% | . | 13 | -2 | 0%
O=c1c2ccccc2c(-c2ccc(Cl)cc2)nn1-c1ccccc1 | ? | 6% | 3.3µM* | -9 | -1 | -7%
CCOC(=O)c1[nH]c2ccccc2c1NC(=O)c1ccc2c(c1)OCO2 | -9% | -3% | . | 21 | 4 | 8%
N#C/C(=C\c1cccnc1)c1ccc([N+](=O)[O-])cc1 | 2.6µM* | -9% | 2% | 15 | 5 | -13%
COc1ccccc1N1C(=O)[C@@H]2[C@H](C1=O)[C@H](C(=O)c1ccc(OC(C)=O)cc1)N1N=CC=C[C@@H]21 | -15% | 15% | -7% | -2 | 9 | 0%
CC(=O)Nc1cnc2ccccc2n1 | -13% | -1% | 6% | -4 | 2 | -2%
O=C(O)/C=C(\CC(=O)O)C(=O)O | . | 0% | . | . | . | .
Cc1ccc2nc(NC(=O)CSc3[nH]c(=O)ncc3C)sc2c1 | . | . | . | 16 | 27* | .
CC(C)CCN1CCN(Cc2ccc(C#CCCO)cc2)CC1CCO (stereo not drawn) | 12µM* | -6% | -20% | -4 | 1 | 1%
COc1ccc(N(CC(=O)N2CCOCC2)S(C)(=O)=O)cc1Cl | 12µM* | 5% | -14% | -3 | -2 | -1%
CCOC(=O)C1(CC2CC2)CCN(Cc2ccc(C(=O)OC)cc2)CC1 | -19% | -1% | 9.3µM* | -9 | -1 | 1%
Nc1cccn2c(-c3ccc(Cl)c(Cl)c3)cnc12 | i | . | i | 92* | 74* | -4%
Cc1ccc(Nc2n[nH]c(C)c2[N+](=O)[O-])cc1C | ? | -1% | 285% | 54 | 32* | -44%
Cc1ccsc1/C=N\Nc1cn[nH]c(=O)c1Cl | 28% | . | 47% | 46 | 31* | 1%
Cc1ccc(O)c(C(=O)CC(=O)c2ccccc2Cl)c1 | 16% | -59% | 15µM* | 81* | 38* | -4%
Cc1ccc(-c2csc(NC(=O)c3ccc(S(=O)(=O)N4CCc5ccccc54)cc3)n2)cc1 | 13µM* | 7% | 10µM* | -6 | -1 | 2%
CCN(CC)C(=O)c1cc2sc3ccccc3c2s1 | -20% | -135% | 129% | 106* | 71* | -29%
CC(NC(=O)c1ccccc1NC(=O)CN1CCc2ccccc2C1)c1ccccc1 (stereo not drawn) | 13µM* | -2% | ? | -5 | -2 | -8%
Cc1cc2cc(C(c3nnnn3Cc3ccco3)N3CCCCC3)c(=O)[nH]c2cc1C (stereo not drawn) | . | 10% | 6% | -11 | -3 | -4%
SMILES | Pf growth 96h | NS1 inh | Pf growth 48h | Shiga inhibitor | Cycloheximide cs | SARS PLP yeast
Cc1nnc(NC(=O)c2cccc(NC(=O)C(C)C)c2)s1 | . | 7% | ? | 49 | 10 | 4%
COc1ccc2nc(NC(=O)CSc3nnc(C)n3N)sc2c1 | 437% | 1% | 157% | 51* | 35* | 0%
Cc1cc(F)c(F)c(C(=O)N2CCN(C)CC2)c1Cl | 5% | 2% | ? | 16 | 8 | 8%
COc1ccc(C2CC(c3ccccc3)=NN2c2ccc(C(N)=O)cc2)cc1 (stereo not drawn) | ? | . | ? | -5 | -2 | -16%
Cc1cccc(Oc2nc(-c3cccc([N+](=O)[O-])c3)nc3ccccc23)c1C | -13% | 8% | ? | -24 | 7 | -2%
CC1CCN(S(=O)(=O)c2cc(C(=O)Nc3ccccn3)ccc2Br)CC1 | ? | . | ? | . | . | -4%
CC(C)COc1ccc(C(=O)N/N=C/c2ccoc2)cc1 | 5.9µM* | 2% | 0% | 83* | 27* | -4%
COc1cccc(C(=O)Nc2ccc(NC(=O)C(C)(C)C)cn2)c1 | ? | -2% | 42% | 41* | 12* | -6%
O=C1NC(=Nc2cccc([N+](=O)[O-])c2)SC1(CO)CO | 10% | 1% | 35% | -7 | 0 | 0%
Cc1cc(N2CCOCC2)n2ncc(-c3ccc(Cl)cc3)c2n1 | 153% | 2% | 140% | 120* | 75* | 0%
COc1ccc2c(=O)c3c(=O)n(Cc4ccco4)c(-c4ccccc4)nc3oc2c1 | . | -65% | 12µM* | -16 | 13 | -1%
COC(=O)c1cccc2nc3c(C(C)O)cccc3nc12 (stereo not drawn) | ? | -9% | -2% | 22 | 8.1* | 1%
CC(=O)c1ccc(NC(=O)C(C)NCc2ccccc2Cl)cc1 (stereo not drawn) | ? | . | -24% | 23 | 24* | -1%
Cc1ccc(C)c(NS(=O)(=O)c2ccc(NC(=O)c3ccco3)cc2)c1 | 12µM* | -10% | 10µM* | 13 | -2 | ?
CN(C)c1ccc(/C=C/C(=O)c2c(O)c3ccccc3oc2=O)cc1 | 94% | -3% | 118% | 20 | 9 | 1%
CC(C)Oc1ccc(C(=O)Nc2ccc(NC(=O)c3ccco3)c(Cl)c2)cc1 | -12% | -13% | -1% | 50* | 40* | 0%
Cc1ccc(NC(=O)CSC2=NN3CCCC(=O)N=C3S2)cc1Cl | ? | -6% | ? | -5 | -1 | -1%
CCc1ccccc1N1C(=O)C(Cl)=C(N2CCOCC2)C1=O | 1.5µM* | 1% | 1% | . | -3 | 2%
CNC[C@H]1Oc2c(NC(=O)c3ccc(-c4nccs4)cc3)cccc2C(=O)N([C@@H](C)CO)C[C@@H]1C | . | . | . | . | . | -4%

Screening data (PubChem BioAssay)
